Screening data from PubChem.
KCNQ2 enhance: KCNQ2 (rat) channel potentiation | O88943 | CHO-K1 KCNQ2, FluxOR thallium flux fluorescence; active compounds read high | B-score at 10 µM | hit rate 0.54% among 310,000 | AID 2239;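 active = fluorescence ratio B-score at least 3 SD of library B-scores, with initial fluorescence B-score within 3 of them, cut at about 5.3 in these data; same plate scores as AID 2156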;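 also: B-score of peak minus minimum over baseline fluorescence ratio after K+ and Tl+ stimulus; positive B-score means potentiation of KCNQ2 with more thallium influx and brighter signal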
KCNQ2 inh: blocks the rat KCNQ2 potassium channel. O88943. CHO-K1 KCNQ2, FluxOR thallium flux, 20 min; active compounds read low. B-score at 10 µM. hit rate 1.1% among 310,000. AID 2156;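 active = fluorescence ratio B-score at most minus 3 library SDs, with starting brightness B-score within 2 library SDs, cut at about -5.5 in these data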
Kir21 confirm: confirmation of mouse Kir2.1 potassium channel inhibitors. hit rate 41% among 2,300. Kir2.1-expressing cells, FluxOR thallium flux fluorescence; active compounds read low. shares compounds with KCNQ2 enhance. AID 2032. Tl flux remaining, % of negative control (active compounds read low), % at 10 µM;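 active = Primary-screen hit whose thallium flux fell at least 3 control SD below untreated wells in both duplicates, with normal baseline fluorescence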
HEK293 ctr: alters thallium flux in parental HEK293 cells, Kir2.1 counter-screen | AID 2105 | hit rate 19% among 2,300 | FluxOR signal as % of negative control (100 = no effect), % at 10 µM | FluxOR thallium flux fluorescence; 0% = unstimulated blank wells | shares compounds with KCNQ2 enhance;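 active = dye signal at least 3 control SD above or below untreated wells in both duplicates, raw fluorescence within 3, either direction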;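 also: percent is based on the flux ratio of peak minus minimum fluorescence over baseline F0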
CHO-K1 Tl ctr: counter-screen for KCNQ2 potentiators: effect in parental CHO-K1 cells; activity increase over 3SD of controls, % at 10 µM; shares compounds with KCNQ2 enhance; hit rate 43% among 1,200; FluxOR thallium flux fluorescence; zero = vehicle mean+3SD, 100% = vehicle-minus-blank window;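 active = signal rise of at least 3 SD above the untreated control mean, in both duplicate wells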;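 also: counter screen of KCNQ2 potentiator hits so any rise reflects channel-independent effects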
KCNQ1 sel pot: tests whether KCNQ2 potentiators also act on human KCNQ1. hit rate 28% among 1,200. activation over 3SD threshold, % at 10 µM. shares compounds with KCNQ2 enhance. CHO KCNQ1 stable, FluxOR thallium flux fluorescence; beyond 3SD, as % of vehicle-control signal;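 active = fluorescence ratio rise of at least 3 SD of vehicle wells above their mean, in both replicate wells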
KCNQ2 pot conf: confirmation of rat KCNQ2 potassium channel potentiators. shares compounds with KCNQ2 enhance. CHO-KCNQ2 cells, FluxOR thallium flux fluorescence. potentiation, less the hit threshold, % at 10 µM. hit rate 68% among 1,200. AID 2287;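 active = fluorescence ratio rising 3 SD or more over the vehicle control mean in both replicates, plus primary screen hit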;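 also: peak minus minimum thallium fluorescence divided by baseline after K/Tl stimulus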
Kir2-1 sel: mouse Kir2.1 off-target activity of KCNQ2 potentiators; activity over 3SD threshold, % at 10 µM; shares compounds with KCNQ2 enhance; hit rate 2% among 1,200; HEK293 Kir2.1, FluxOR thallium flux fluorescence;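 active = fluorescence ratio rise of at least 3 SD above the vehicle-control mean, seen in both replicates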
KCNQ2 W236L pot: KCNQ2 potentiators acting on retigabine-insensitive rat KCNQ2 W236L mutant | shares compounds with KCNQ2 enhance | CHO KCNQ2-W236L, automated patch clamp current | current increase over 3SD of negative controls (%), active compounds read high, % at 25 µM | hit rate 10% among 940;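 active = current increase at least 3 SD of the untreated controls above them in both duplicate recordings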
Target sequence (O88943 whole entry W236L, looked up): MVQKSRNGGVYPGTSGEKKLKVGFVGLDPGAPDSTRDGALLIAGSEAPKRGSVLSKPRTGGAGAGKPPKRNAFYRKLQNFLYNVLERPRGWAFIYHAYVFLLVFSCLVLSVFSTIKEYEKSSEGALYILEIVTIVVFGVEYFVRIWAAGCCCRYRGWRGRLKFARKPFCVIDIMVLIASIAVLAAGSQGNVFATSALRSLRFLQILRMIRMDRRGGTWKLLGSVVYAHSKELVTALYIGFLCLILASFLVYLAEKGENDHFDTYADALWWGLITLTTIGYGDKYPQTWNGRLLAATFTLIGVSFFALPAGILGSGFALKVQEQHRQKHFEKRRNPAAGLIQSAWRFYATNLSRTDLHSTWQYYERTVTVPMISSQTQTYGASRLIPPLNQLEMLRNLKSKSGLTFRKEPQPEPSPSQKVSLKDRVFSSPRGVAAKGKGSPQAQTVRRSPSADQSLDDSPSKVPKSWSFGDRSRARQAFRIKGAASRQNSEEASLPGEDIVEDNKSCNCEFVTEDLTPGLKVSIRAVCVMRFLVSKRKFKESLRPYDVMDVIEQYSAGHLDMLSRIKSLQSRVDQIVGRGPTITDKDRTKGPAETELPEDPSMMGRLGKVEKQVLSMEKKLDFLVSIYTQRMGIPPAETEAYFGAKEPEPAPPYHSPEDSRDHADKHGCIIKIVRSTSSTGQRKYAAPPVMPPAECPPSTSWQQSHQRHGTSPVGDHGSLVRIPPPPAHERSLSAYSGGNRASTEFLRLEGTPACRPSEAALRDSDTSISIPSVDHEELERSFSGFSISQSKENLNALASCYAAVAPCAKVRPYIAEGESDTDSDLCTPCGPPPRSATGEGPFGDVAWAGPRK
Numbers stand for hits; n = inactive; x = no result given. Hits are enriched below; roughly 1.6% of the tested compounds scored in any of these assays.

SMILES	KCNQ2 enhance	KCNQ2 inh	Kir21 confirm	HEK293 ctr	others
CN(C)C(=O)[C@H]1C[C@H]1[C@@H](O)[C@H](CO)NC(=O)[C@H](Cc1ccccc1)NC(=O)OC(C)(C)C	n	n	x	x
CC(C)(c1ccccc1)c1ccc(OCCCNCCO)cc1	n	n	28%	n
Cc1cc(Cl)c(S(=O)(=O)N2CCCCCC2)cc1OCC(=O)NC1CCCCC1	25.2	n	n	129.5%	CHO-K1 Tl ctr=n;KCNQ1 sel pot=n;KCNQ2 pot conf=163.7;Kir2-1 sel=n;KCNQ2 W236L pot=n
O=[N+]([O-])c1ccc(NC(=S)NCc2ccncc2)cc1	n	n	x	x
O=C(Nc1ccc(Cl)cc1)C(Cl)C(=O)c1ccccc1 (centres undefined)	n	n	69.5%	n
Cc1ccc(S(N)(=O)=O)cc1NC(=O)C1CC2CCC1C2 (centres undefined)	x	n	x	x
CC(/C=N/n1c(C2CCCCC2)n[nH]c1=S)=C\c1ccccc1	8.3	n	n	n	CHO-K1 Tl ctr=92;KCNQ1 sel pot=23;KCNQ2 pot conf=n;Kir2-1 sel=n
O=C(COc1ccc2cc(Br)ccc2c1Br)N1CCOCC1	9.51	n	n	n	CHO-K1 Tl ctr=42.4;KCNQ1 sel pot=n;KCNQ2 pot conf=8.8;Kir2-1 sel=n;KCNQ2 W236L pot=n
C#CCNC(=O)C1=C[C@@H](C(C)(C)C)C[C@@H](OCc2ccc(CO)cc2)O1	x	n	x	x
Cc1ccc(CN2CCN(/N=C/c3ccc(C(F)(F)F)cc3)CC2)c(C)c1	x	n	x	x
O=C(Cc1ccccc1)NNC(=O)Cc1ccccc1	x	n	x	x
Cc1cccc(NC(=O)C23CCC(C)(C2Br)C3(C)C)c1 (centres undefined)	10.5	n	n	n	CHO-K1 Tl ctr=n;KCNQ1 sel pot=7.4;KCNQ2 pot conf=n;Kir2-1 sel=n;KCNQ2 W236L pot=n
COc1cccc(-c2ccc(NC(=O)C3CCCN(Cc4cnc(C)n4C)C3)cc2)c1 (centres undefined)	x	n	x	x
COC(=O)c1ccc2c(CCO)c[nH]c2c1	n	n	x	x
CCCCOC(=S)NC(=O)c1sc2ccccc2c1Cl	17	n	n	445.5%	CHO-K1 Tl ctr=n;KCNQ1 sel pot=47.1;KCNQ2 pot conf=83.1;Kir2-1 sel=n;KCNQ2 W236L pot=n
COc1ccc(CC(NC(C)=O)C(=O)NC2CCN(c3ncccc3[N+](=O)[O-])CC2)cc1 (centres undefined)	x	n	x	x
CCN(Cc1ccc(C#CCCO)cc1)CC1CCCN(CCc2cccc(F)c2)C1 (centres undefined)	x	n	53%	n
COc1ccc(CCNC(=O)COc2ccc(S(=O)(=O)N3CCOCC3)cc2C)cc1	n	n	x	x
COc1ccc(C(OCC(O)CNC(C)c2ccccc2)c2ccc(OC)cc2)cc1 (centres undefined)	x	n	x	x
COC(=O)[C@H](Cc1c[nH]c2ccccc12)NC(=O)NCc1ccc(OC)c(OC)c1	n	n	x	x
CCOC(=O)c1c(-c2ccccc2)csc1NC(=O)CSc1nnc(C)s1	x	n	x	x
CN1CCN(C(=S)c2cn(Cc3ccc(Br)cc3)c3ccccc23)CC1	x	n	x	x
Cc1nn(-c2ccc(N3CCOCC3)nn2)c(C)c1CCC(=O)N1CCN(C)CC1	x	n	x	x
Cc1ccc(/C=C/C(=O)c2ccccc(=O)c2O)cc1C	6.1	n	n	n	CHO-K1 Tl ctr=n;KCNQ1 sel pot=n;KCNQ2 pot conf=0.8;Kir2-1 sel=n;KCNQ2 W236L pot=n
O=C(c1ccc(Cl)cc1)N(Cc1ccccc1F)N1C(=O)CCCC1=O	x	n	x	x
SMILES	KCNQ2 enhance	KCNQ2 inh	Kir21 confirm	HEK293 ctr	others
O=C(COC(=O)Cc1cccc(C(F)(F)F)c1)Nc1ccccc1	n	n	x	x
CN(CCCN1c2ccccc2CCc2ccccc21)CC(=O)c1ccc(Cl)cc1	x	n	x	x
O=C(NCC(c1ccco1)N1CCc2ccccc21)C(=O)Nc1ccc(F)cc1F (centres undefined)	x	n	x	x
CCN1/C(=C/c2ccc3cc(C)ccc3[n+]2CC)Sc2ccccc21	x	n	x	x
CN(Cc1ccc(C#CCCO)cc1)CC1CCCN(CCc2ccc(Cl)cc2)C1 (centres undefined)	x	n	40%	n
O=C(CCCN1CCC(C(=O)c2ccc(F)cc2)CC1)c1ccc(F)cc1	x	n	x	x
Cn1cnnc1SC1c2cccc3cccc(c23)C1NS(=O)(=O)c1ccccc1 (centres undefined)	x	n	x	x
COCCn1c(=S)[nH]c2sc3c(c2c1=O)CCC(C)C3 (centres undefined)	16	n	n	n	CHO-K1 Tl ctr=n;KCNQ1 sel pot=3.6;KCNQ2 pot conf=71;Kir2-1 sel=11;KCNQ2 W236L pot=n
Cc1nc(C)c(-c2csc(Nc3ccccn3)n2)s1	5.72	n	n	n	CHO-K1 Tl ctr=n;KCNQ1 sel pot=14.6;KCNQ2 pot conf=26.2;Kir2-1 sel=n;KCNQ2 W236L pot=40.2%
CCCOc1ccc(OCCOCCN2CCc3ccccc3C2)cc1	n	n	60%	n
Cc1ccc(S(=O)(=O)c2c(N)n(NC(=O)c3ccccc3C)c3nc4ccccc4nc23)cc1	n	n	n	n	CHO-K1 Tl ctr=98;KCNQ1 sel pot=n;KCNQ2 pot conf=n;Kir2-1 sel=n;KCNQ2 W236L pot=n
O=C(NCC1CCCO1)c1ccc(F)c2ccccc12 (centres undefined)	x	n	x	x
N#Cc1ccc(-c2nc3cc(Cl)ccc3c(=O)n2O)cc1	n	n	x	x
Cc1ccc(S(=O)(=O)NC(=O)N(C)C2CCCCC2)cc1	n	n	x	x
CCCn1c(=S)[nH]c2ccccc2c1=O	n	n	x	x
O=C(c1cccc([N+](=O)[O-])c1)N1CCCN(C(=O)c2cccc([N+](=O)[O-])c2)CC1	n	n	x	x
Cc1ccc(N(CC(=O)NC(C)C)C(=O)CCC(=O)Nc2nccs2)cc1C	n	n	x	x
COc1cc(OC)c(OC)cc1CNCCSc1nnnn1C	x	n	x	x
CC(C)(C)c1nc(SCC(=O)c2ccccc2)c2ccccc2n1	19	n	n	n	CHO-K1 Tl ctr=n;KCNQ1 sel pot=52;KCNQ2 pot conf=26;Kir2-1 sel=n;KCNQ2 W236L pot=n
COc1ccccc1N1CCN(C2CCCN(C(=O)c3ccnc4ccc(C)cc34)C2)CC1 (centres undefined)	x	n	x	x
CC(C)(C)C(=O)Nc1ccc(S(=O)(=O)N2CCC(c3nc4ccccc4[nH]3)CC2)cc1	n	n	x	x
CCC(c1nnc(SCC(=O)Nc2c(F)cccc2F)n1Cc1ccccc1)N(C)C (centres undefined)	n	n	x	x
CCOc1ccccc1C(=O)N/N=C/c1ccoc1	x	n	x	x
O=C(NCCc1c[nH]c2ccccc12)C(=O)NCC1OCCN1S(=O)(=O)c1cc(F)ccc1F (centres undefined)	n	n	x	x
Cc1ccc(-c2nc(-c3ccncc3)no2)cc1	n	n	x	x
SMILES	KCNQ2 enhance	KCNQ2 inh	Kir21 confirm	HEK293 ctr	others
COc1ccc(NS(=O)(=O)c2cccc(C(=O)NNC(=O)CNC(=O)c3ccco3)c2)cc1	x	n	x	x
CCOc1ccc(Nc2nnc(Cc3ccc(OC)cc3)c(=O)[nH]2)cc1	x	n	x	x
O=C(c1ccc(OC2CCN(CCCc3ccccc3)CC2)cc1)N1CCCC1	n	n	72%	n
COc1ccc(CNCCC(c2ccccc2)c2ccc(OC(C)C)cc2)cc1OC (centres undefined)	x	n	x	x
Clc1ccc2nc(C3CCN(Cc4ccccc4)CC3)[nH]c2c1	x	n	41.0%	n
NS(=O)(=O)c1ccc(OC(=O)CNC(=O)OCc2ccccc2)cc1	x	n	x	x
CC(C)c1ccc(C(C)NCCS(=O)(=O)c2ccc(Br)cc2)cc1 (centres undefined)	x	n	x	x
O=[N+]([O-])c1ccccc1NC1CCN(Cc2ccccc2)CC1	n	n	33%	n
O=c1c2ccccc2nc(-c2ccco2)n1/N=C/c1ccco1	n	n	x	x
